Assay outcomes from PubChem.
This is a sample that favours compounds with a hit; in the whole collection about 19% have one here.
HT1080-NT tox: qHTS for induction of synthetic lethality in tumor cells producing 2HG: qHTS for the HT-1080-NT fibrosarcoma cell line; HT-1080-NT fibrosarcoma viability, CellTiter-Glo ATP luminescence, 48 h; Potency, µM (series often up to 46.1 µM), without a hit: top-dose activity, negative = less viability, usual class: cytotoxic; 1.6% of 360,000 active;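 note: NT is the 2HG producing partner of a matched IDH1 knockdown line; potency is the fitted concentration of half-maximal effect; 0% = DMSO-treated cells and -100% = media-only wells without cells; nearly all actives have a fitted effect of over 55% in size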
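Viability by CellTiter-Glo luminescence after 48 h compound exposure at 37C of HT-1080-NT cells (750/well, RPMI, 5% FBS). % activity scaled between DMSO wells and medium-only wells, then curve-fitted and categorized by curve class.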
HT1080 IDH1KD tx: qHTS for induction of synthetic lethality in tumor cells producing 2HG: qHTS for the HT-1080-IDH1KD cell line; HT-1080 IDH1 knockdown viability, ATP luminescence, 48 h; Potency, µM (series often up to 46.1 µM), for inactives: top-dose activity, negative = toxicity, usual class: cytotoxic; 2% of 360,000 active; AID 686971, 2013;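 note: potency is the fitted concentration of half-maximal effect; 0% = DMSO wells and -100% = cell-free medium wells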
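CellTiter-Glo luminescence after 48 h compound exposure at 37 degrees C of IDH1-knockdown HT-1080 cells in 5% FBS RPMI. %Activity scaled between DMSO wells and cell-free media wells, with curves fitted and assigned curve classes.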
DT40 TDP1 CPT: qHTS for Inhibitors of human tyrosyl-DNA phosphodiesterase 1 (TDP1): qHTS in cells in presence of CPT | Potency, µM (doses to about 46.2 µM), for inactives: at the top dose activity change, negative = growth inhibition, most hits filed as inhibitors | chicken DT40 Tdp1-/-;hTDP1 cells + 20 nM CPT, ATP luminescence, 48 h | 12% of 420,000 active; note: potency is the fitted concentration of half-maximal effect; nearly all actives have a fitted effect of over 55% in size
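Chicken DT40 Tdp1-/- cells stably complemented with human TDP1 were seeded at 400 cells/well in medium containing 20 nM camptothecin, exposed to pin-transferred compounds, and grown at 37 °C for at least 48 hr. Viability was read as ATP luminescence.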
IL-1B inflam inh: qHTS for Inhibitors of Inflammasome Signaling: IL-1-beta AlphaLISA Primary Screen; THP-1 LPS/ATP IL-1B secretion, AlphaLISA, 16 h; active compounds read low; activity change, % at 57.5 µM; 4.7% of 360,000 active; in the data active = activity change below about -50%; inconclusive = mostly about -30% to -49%
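THP-1 cells pretreated 1 hr with compounds (up to 57.5 uM final), then stimulated with LPS (250 ng/mL final) plus ATP (1.25 mM final); secreted IL-1B measured by AlphaLISA after 16 hr, decreased signal indicating inhibition.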
DT40 TDP1 no CPT: qHTS for Inhibitors of human tyrosyl-DNA phosphodiesterase 1 (TDP1): qHTS in cells in absence of CPT. DT40 Tdp1-/- hTDP1 cells, no CPT, ATP luminescence, 48 h. Potency, µM (series often up to 46.2 µM), for inactives: top-dose activity change, negative = growth inhibition, most hits filed as inhibitors. 15% of 420,000 active; note: potency is the fitted concentration of half-maximal effect; nearly all actives have a fitted effect of over 55% in size
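Cells were dispensed at 400 per well, compounds added by pin tool, plates incubated ≥48 hr at 37 °C, then CellTiter-Glo added for 30 min at room temperature before luminescence reading. Line: DT40 Tdp1-/- complemented with hTDP1; camptothecin omitted.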
* hit, by the source's call; [ ] = another dose, or the depositor's remark. Unless noted, calls come from the whole dose curve; as a rule, active = well fitted curve in the direction sought with a large enough effect; inconclusive = small, poorly fitted or top-dose-only effect, or another doubt; inactive = no such curve, though single readings can be large; an effect the other way counts as inactive or inconclusive. Unless noted, % is set by controls: 0 for no effect and ±100 for the full control effect.

How did CS(=O)(=O)Nc1ccc(C2=NN(C(=O)c3ccccc3)C(c3cccs3)C2)cc1 (centres undefined) do in these assays?
HT1080-NT tox: -10%; HT1080 IDH1KD tx: -10%; DT40 TDP1 CPT: inconclusive; IL-1B inflam inh: inconclusive; DT40 TDP1 no CPT: inconclusive

How did C=CCNC(=S)N/N=C/c1ccc(C(F)(F)F)cc1 do in these assays?
HT1080-NT tox: inconclusive; HT1080 IDH1KD tx: -12%; DT40 TDP1 CPT: inconclusive; IL-1B inflam inh: -56*; DT40 TDP1 no CPT: inconclusive

What do the screens show for `CC1(OC(=O)CCc2ccccc2)C(=O)C=C2C=C(c3ccc(C#N)cc3)N(Cc3ccccc3)C=C2C1=O` (centres undefined)?
HT1080-NT tox: -3%; HT1080 IDH1KD tx: inconclusive; DT40 TDP1 CPT: 18µM*; IL-1B inflam inh: 4; DT40 TDP1 no CPT: inconclusive

What do the screens show for `CC[n+]1ccccc1/C=C/c1ccc(N(C)C)cc1`?
HT1080-NT tox: inconclusive; HT1080 IDH1KD tx: 18µM*; DT40 TDP1 CPT: 1µM*; IL-1B inflam inh: -57*; DT40 TDP1 no CPT: 0.46µM*

Results for CCOC(=O)c1c(C)[nH]c(C)c1S(=O)(=O)N1CCC(C(=O)NCc2cccc(C)c2)CC1 ?
DT40 TDP1 CPT: -2%; DT40 TDP1 no CPT: -9%

Results for COc1ccc(C2CCc3cc4c(cc3C2=NO)OCO4)cc1OC (centres undefined) ?
HT1080-NT tox: -1%; HT1080 IDH1KD tx: -23%; DT40 TDP1 CPT: inconclusive; IL-1B inflam inh: -5; DT40 TDP1 no CPT: 15µM*

How did CCOc1cc(CNCCO)cc(Br)c1OCc1ccc(Cl)cc1Cl do in these assays?
HT1080-NT tox: inconclusive; HT1080 IDH1KD tx: 21µM*; DT40 TDP1 CPT: 16µM*; IL-1B inflam inh: -101*; DT40 TDP1 no CPT: 15µM*

How did S=C(NCCSCc1ccccc1Cl)Nc1ccccc1 do in these assays?
HT1080-NT tox: -16%; HT1080 IDH1KD tx: inconclusive; DT40 TDP1 CPT: inconclusive; IL-1B inflam inh: -14; DT40 TDP1 no CPT: inconclusive

What do the screens show for `O=C(CNS(=O)(=O)c1ccccc1)OCC(=O)c1ccc(Br)cc1`?
HT1080-NT tox: -2%; HT1080 IDH1KD tx: 2%; DT40 TDP1 CPT: 2%; IL-1B inflam inh: -4; DT40 TDP1 no CPT: -5%

Results for CC(C)OC(=O)CSc1nc(N2CCOCC2)c2c(c1C#N)CC(C)(C)OC2 ?
HT1080-NT tox: -2%; HT1080 IDH1KD tx: -1%; DT40 TDP1 CPT: 2%; IL-1B inflam inh: 8; DT40 TDP1 no CPT: -22%

How did COc1ccc2cc1Oc1ccc(cc1)C[C@H]1c3c(cc4c(c3Oc3cc5c(cc3OC)CCN(C)[C@@H]5C2)OCO4)CCN1C do in these assays?
HT1080-NT tox: 16µM*; HT1080 IDH1KD tx: 21µM*; DT40 TDP1 CPT: 6.5µM*; IL-1B inflam inh: inconclusive; DT40 TDP1 no CPT: 5.8µM*

How did NN/C(=C\[N+](=O)[O-])Nc1ccccc1 do in these assays?
HT1080-NT tox: -2%; HT1080 IDH1KD tx: 2%; DT40 TDP1 CPT: inconclusive; IL-1B inflam inh: 14; DT40 TDP1 no CPT: 21µM*

What do the screens show for `COc1ccc(C(C(=O)NC2CCCCC2)N(Cc2cccs2)C(=O)Cc2c[nH]c3ccccc23)cc1` (centres undefined)?
HT1080-NT tox: inconclusive; HT1080 IDH1KD tx: inconclusive; DT40 TDP1 CPT: 4.6µM*; IL-1B inflam inh: -59*; DT40 TDP1 no CPT: 18µM*

What do the screens show for `CC(=O)Nc1ccc(NC(=O)CC2SC(=O)N(CC(=O)c3ccccc3)C2=O)cc1` (centres undefined)?
HT1080-NT tox: 0%; HT1080 IDH1KD tx: 5%; DT40 TDP1 CPT: 18µM*; IL-1B inflam inh: -5; DT40 TDP1 no CPT: 21µM*

How did COc1ccccc1CNC(=O)c1cc(C)nn1-c1ccccc1 do in these assays?
HT1080-NT tox: 5%; HT1080 IDH1KD tx: 6%; DT40 TDP1 CPT: 2%; IL-1B inflam inh: 1; DT40 TDP1 no CPT: 12%

How did O=C(NC(=O)c1cccc(F)c1)OC[C@@H]1CCCN2CCCC[C@H]12 do in these assays?
HT1080-NT tox: 19%; HT1080 IDH1KD tx: 0%; DT40 TDP1 CPT: 10%; IL-1B inflam inh: 4; DT40 TDP1 no CPT: -8%

Results for CCC1(C2CCN(C(=O)c3ccccc3C(C)=O)CC2)NC(=O)N(CCc2scnc2C)C1=O (centres undefined) ?
DT40 TDP1 CPT: 8%; DT40 TDP1 no CPT: -11%

Results for C/C(=N\O)c1ccn(S(=O)(=O)c2ccc(Cl)cc2)c1 ?
HT1080-NT tox: -2%; HT1080 IDH1KD tx: 1%; DT40 TDP1 CPT: inconclusive; IL-1B inflam inh: 0; DT40 TDP1 no CPT: 26µM*

How did CCN(CC)C(=O)c1sc(NC(=O)c2cccc([N+](=O)[O-])c2)c(C#N)c1C do in these assays?
HT1080-NT tox: 9%; HT1080 IDH1KD tx: 4%; DT40 TDP1 CPT: 21µM*; IL-1B inflam inh: 2; DT40 TDP1 no CPT: 16µM*

What do the screens show for `CCN(CC)c1cc(C)c2cc(NC(=O)c3ccc(OC)c(OC)c3)ccc2n1`?
DT40 TDP1 CPT: 21µM*; DT40 TDP1 no CPT: 23µM*

What do the screens show for `CCOc1ccc(C(=O)Nc2ccc(N3CCN(C)CC3)cc2)cc1`?
HT1080-NT tox: 12%; HT1080 IDH1KD tx: 12%; DT40 TDP1 CPT: 4%; IL-1B inflam inh: -5; DT40 TDP1 no CPT: -5%

What do the screens show for `COc1ccc(C(=O)N2CC(=O)Nc3ccc(C)cc3C2c2ccc(F)cc2)c(OC)c1` (centres undefined)?
DT40 TDP1 CPT: 21µM*; DT40 TDP1 no CPT: inconclusive

How did CC(Oc1ccccc1Cl)C(=O)Nc1ccccc1C(=O)N1CCOCC1 (centres undefined) do in these assays?
HT1080-NT tox: 4%; HT1080 IDH1KD tx: 13%; DT40 TDP1 CPT: -2%; IL-1B inflam inh: inactive; DT40 TDP1 no CPT: 4%

How did COc1ccc(C(=O)n2nnc3ccccc32)cc1OC do in these assays?
HT1080-NT tox: -4%; HT1080 IDH1KD tx: -4%; DT40 TDP1 CPT: inconclusive; IL-1B inflam inh: 24; DT40 TDP1 no CPT: -27%

Results for O=C(c1cnn2c(C(F)(F)F)cc(-c3ccco3)nc12)N1CCc2ccccc2C1 ?
HT1080-NT tox: 1%; HT1080 IDH1KD tx: 9%; DT40 TDP1 CPT: inconclusive; IL-1B inflam inh: -21; DT40 TDP1 no CPT: inconclusive
